# Calls of active or inactive are those of the source.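 How the source made its calls: active means D2 binding constant Ki of 1000 nM or lower when displacing the radioligand; inactive means the rest.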
# Target: D(2) dopamine receptor (Homo sapiens) (UniProt P14416)
# Experiment: HTS Assay for Allosteric Antagonists of the Human D2 Dopamine Receptor: SAR in D2 Binding Assay
# Conditions: D2 radioligand binding, methylspiperone displacement
# From the text: Dopamine receptors (DARs) are involved in the etiology and/or therapy of a number of neuropsychiatric and endocrine disorders. For instance, all receptor-based antiparkinsonian drugs work via stimulating the D2 DAR subtype whereas all FDA-approved antipsychotic agents are antagonists of this receptor. […] There are three different types of allosteric modulators that we are seeking, two of which will stimulate or augment receptor signaling, allosteric agonists and potentiators, while the third, allosteric antagonists, will attenuate receptor signaling. The present primary screening assay measures compound antagonism after an EC80 addition of dopamine by tracking calcium flux in a […], inducible Hek293 Trex D2 cell line. This assay measures activity of the leads in the D2 radioligand binding assay. NIH Chemical Genomics Center [NCGC] NIH Molecular Libraries Probe Centers Network [MLPCN] MLPCN Grant: NS0676421 Assay Submitter (PI): David Sibley
# Radioligand displacement assay will be done to determine if the lead compounds are allosteric or orthosteric in nature, for interaction with the D2 receptor. Compounds will be evaluated for their ability to displace binding of methylspiperone.
# Chain of D(2) dopamine receptor (Homo sapiens) (P14416 whole entry, looked up): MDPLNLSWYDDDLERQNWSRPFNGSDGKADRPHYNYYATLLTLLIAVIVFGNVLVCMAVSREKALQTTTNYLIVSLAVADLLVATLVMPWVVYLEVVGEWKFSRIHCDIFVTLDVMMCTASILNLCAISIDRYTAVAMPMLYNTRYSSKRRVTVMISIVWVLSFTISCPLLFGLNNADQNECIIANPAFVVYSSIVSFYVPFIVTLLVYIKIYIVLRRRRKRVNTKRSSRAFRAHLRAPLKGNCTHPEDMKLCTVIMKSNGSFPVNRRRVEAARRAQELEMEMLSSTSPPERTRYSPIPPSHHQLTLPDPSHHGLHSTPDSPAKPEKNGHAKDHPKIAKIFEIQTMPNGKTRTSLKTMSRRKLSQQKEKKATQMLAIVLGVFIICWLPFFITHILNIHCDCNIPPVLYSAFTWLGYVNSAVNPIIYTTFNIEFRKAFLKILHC
row,Compound,Ki
1,CN1C(=O)c2ccccc2[S@](=O)c2ccc(C(=O)NCCc3cccs3)cc21,100 nM (active)

# Source: PubChem BioAssay AID624494 (National Center for Advancing Translational Sciences (NCATS), 2012)
